Bioassay records: PubChem, several laboratories
Shown are actives, neighbours in structure and some others; about 2% of the full set was active somewhere.
Gli-Sufu block: blocks Gli-Sufu signaling in a luciferase reporter; Sufu-KO-LIGHT fibroblasts, Gli luciferase reporter luminescence; inhibition, % at 5 µM; 340,000 compounds, 0.74% hits; AID 588413;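 active means inhibition above about 55%, limit read from the data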;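 further: 0% = DMSO-treated cells and 100% = wells with medium but no cells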
NR2F2 inh: NR2F2 (human) inhibition, primary screen; P24468; HEK293T NGFI-A luciferase reporter, luminescence; inhibition, % at 8.6 µM; 370,000 compounds, 0.7% hits;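 active means inhibition above a per-plate cutoff, mean inhibition of test wells between control levels plus 3 SD, cut at about 38% in these data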;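 further: cells cotransfected with COUP-TFII expression vector driving the NGFI-A reporter; 0% = median of COUP-TF2 test wells and 100% = reporter-only cells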
Target sequence (P24468 whole entry, looked up): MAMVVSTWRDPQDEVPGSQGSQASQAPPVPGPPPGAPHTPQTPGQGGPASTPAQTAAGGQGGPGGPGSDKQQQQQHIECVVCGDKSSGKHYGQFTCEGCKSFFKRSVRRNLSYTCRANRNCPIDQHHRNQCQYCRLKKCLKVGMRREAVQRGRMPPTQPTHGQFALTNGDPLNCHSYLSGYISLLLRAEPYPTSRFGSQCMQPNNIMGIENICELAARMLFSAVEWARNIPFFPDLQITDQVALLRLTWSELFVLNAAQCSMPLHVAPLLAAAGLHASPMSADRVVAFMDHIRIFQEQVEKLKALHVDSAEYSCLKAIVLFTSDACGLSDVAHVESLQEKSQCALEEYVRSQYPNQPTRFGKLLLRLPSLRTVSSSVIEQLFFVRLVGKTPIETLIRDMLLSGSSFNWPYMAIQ
GalR3 antagonist: human GalR3 antagonism. O60755. inhibition, % at 3 µM. 360,000 compounds, 0.44% hits. HEK293 GalR3-CNG cAMP membrane potential fluorescence; galR3 body fused to GalR1 C-terminus. AID 651719;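 active means inhibition above the screen-wide average plus 3 SD, cut at about 13% in these data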;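 further: forskolin and galanin both at EC90 stimulate the cells; cAMP rise reported by CNG channel membrane potential dye signal; 0% = forskolin plus galanin with DMSO and 100% = forskolin alone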
Jurkat NFkB inh: inhibitors of the PMA/ionomycin-induced NF-kB reporter in Jurkat cells; 330,000 compounds, 0.53% hits; AID 435003; inhibition, % at 4 µM; PMA/ionomycin-induced NF-kB luciferase reporter, luminescence; in the data active means inhibition above about 50%
697 NFkB inh: inhibitors of the PMA/ionomycin-induced NF-kB reporter in 697 B cells; 697 B-cell NF-kB luciferase reporter, 16 h; inhibition, % at 4 µM; 330,000 compounds, 0.33% hits; in the data active means inhibition above about 35%
Gli antag conf: confirmation of Gli-SUFU pathway antagonists; shares compounds with Gli-Sufu block; Sufu-KO-LIGHT cells, Gli luciferase reporter, luminescence; inhibition, % at 5 µM; 2,500 compounds, 40% hits;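 active means mean inhibition at 5 µM reaching about 45%, limit read from the data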;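 further: plate controls were DMSO-treated cells for no effect and wells lacking cells for full effect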
SufuKO cytotox: cytotoxicity counter-screen for Gli-SUFU antagonists; shares compounds with Gli-Sufu block; Sufu-KO-LIGHT cells cytotoxicity, ATP luminescence; cytotoxicity, % at 5 µM; 2,500 compounds, 32% hits; AID 651994;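 active means mean cytotoxicity at 5 µM above about 25%, limit read from the data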;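 further: cells exposed to compound overnight for roughly 16 to 18 hours; plate controls were DMSO wells with cells for no effect and medium without cells for full effect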
Wnt3a counter: counter-screen for Gli-SUFU antagonists: Wnt3a reporter inhibition | shares compounds with Gli-Sufu block | inhibition, % at 6.25 µM | AID 651995 | Wnt-LIGHT cells, Wnt3a-driven luciferase reporter, luminescence | 2,500 compounds, 20% hits;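 active means mean inhibition above about 25%, limit read from the data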
The depositor's hits bear a star; · = no result given.

SMILES	Gli-Sufu block	NR2F2 inh	GalR3 antagonist	Jurkat NFkB inh	697 NFkB inh	Gli antag conf	SufuKO cytotox	Wnt3a counter
CCOC(=O)CC[C@@]1(C(=O)OCC)C[C@@H](CC(=O)NCc2ccc(C)o2)C(=O)N2CCCC=C21	·	-6	·	·	·	·	·	·
Cc1onc(C(=O)N2CCN(C(c3ccc(F)cc3)c3ccc(F)cc3)CC2)c1[N+](=O)[O-]	·	27	·	·	·	·	·	·
C=CCN(Cc1ccc(OC)cc1OC)C(C#CCCCC)c1ccccc1 (stereo not given)	·	17	·	·	·	·	·	·
COc1cccc(NC(=S)N2CCC(Cc3ccccc3)CC2)c1	51	-17	-2	17	-2	30	21	-46
O=C(Nc1ccc2[nH]c(=S)sc2c1)c1ccccc1	-69	-29	-4	-59	-49	·	·	·
CCN(CC)S(=O)(=O)c1cccc(NC(=O)CC2CCCC2)c1	57*	0	-8	-5	3	22	10	-8
COc1ccc(N2CCN(C(=O)COC(=O)c3c(-c4ccccc4)noc3C)CC2)cc1	65*	-1	-7	11	2	16	-1	7
COC(=O)c1[nH]c2c(c1C)C(=O)CCC2	-4	2	-1	8	-5	·	·	·
O=C(CCS(=O)(=O)c1ccccc1)Nc1ccccc1N1CCOCC1	66*	-4	-4	-1	16	9	11	-13
O=C(CCc1nnc(Cc2ccc(-c3ccccc3)cc2)o1)NCCc1ccccn1	-21	6	-3	1	-4	·	·	·
CC(=O)O[C@@H]1CCC[C@@]2(C(=O)N(Cc3ccccc3)c3ccc(-c4c(C)noc4C)cc32)[C@H]1NC(=O)CCc1ccccc1	·	-2	·	·	·	·	·	·
Cc1ccc(C)c(N2CC(O)(c3cccs3)[N+]3=C2CCCC3)c1 (stereo not given)	62*	-9	-4	3	14	50*	27*	-14
C=CCN(C(=O)Cn1nc(C)n2c(cc3cc(C)ccc32)c1=O)c1ccccc1	63*	6	-8	5	-21	24	18	-24
CC(=O)N1CCCc2cc(S(=O)(=O)N3CCCC(C(=O)N4CCN(c5cc(C)ccc5C)CC4)C3)ccc21 (stereo not given)	50	34	-3	20	-23	·	·	·
C[C@@H]1OCN(C)[C@H]2C[C@H]3c4[nH]c5cccc(-c6ccc7c(c6)OCO7)c5c4CCN3C[C@@H]12	·	12	·	·	·	·	·	·
CCOc1ccc2c(c1)OC(c1ccccc1)(C(F)(F)F)NC2=O (stereo not given)	-1	4	-9	9	6	·	·	·
Cc1ccc(C)c(NC(=O)C2CCN(S(=O)(=O)c3ccc4c(c3)NC(=O)CO4)CC2)c1	60*	-3	-4	18	0	18	11	-32
CCc1c(C)nc2c(Br)cccc2c1SCCC#N	10	24	4	1	-10	·	·	·
COc1ccc(/C=N/NC(=O)c2ccc(-c3ccccc3)cc2)cc1O	-7	7	0	8	23	·	·	·
CCn1c2ccccc2c2cc(NC(=O)CSc3nnc(-c4ccccc4)n3Cc3ccco3)ccc21	·	13	·	·	·	·	·	·
NC(=O)c1sc2nc3c(c(-c4cccnc4)c2c1N)CCC3	-4	-2	-7	4	1	·	·	·
COC(=O)[C@]12CCCCC=C1N(Cc1ccc(OC)cc1)C(=O)[C@@H]2CC(=O)NCc1ccccc1	·	-6	·	·	·	·	·	·
Cc1cc(NC(=O)c2cc(-c3cccs3)on2)no1	9	·	·	-2	35	·	·	·
CC(C)(C)n1nnnc1C(c1ccc2ncccc2c1)N1CCC(O)CC1 (stereo not given)	63*	-9	5	-12	-6	9	11	8
CCCCNC(=O)C1(C(=O)C2CC2)CC(c2ccccc2C(F)(F)F)=NO1 (stereo not given)	·	-10	·	·	·	·	·	·
SMILES	Gli-Sufu block	NR2F2 inh	GalR3 antagonist	Jurkat NFkB inh	697 NFkB inh	Gli antag conf	SufuKO cytotox	Wnt3a counter
C=CCNC(=O)c1ccccc1NC(=O)C1CCN(S(=O)(=O)c2ccc(SC)cc2)CC1	66*	-6	-9	15	-7	10	5	-43
CC(=O)CC[C@@H]1CC[C@]2(CCCN(C(=O)c3ccccc3)C2)O1	·	20	·	·	·	·	·	·
COc1ccc(/C=N/NC(=O)c2nc(-c3ccccc3)cc(-c3ccccc3)n2)cc1O	55*	-23	-4	-12	-14	1	7	-73
C[N+]1=C(N)N[C@@]2(C=C3CCCCC3n3c(=O)n(-c4ccccc4)c(=O)n32)C1 (stereo not given in full)	·	-2	·	·	·	·	·	·
O=C(Cn1nc(C(=O)O)c2ccccc2c1=O)Nc1ccccc1C(F)(F)F	79*	5	-8	-6	-15	12	7	-20
Cc1c(NS(=O)(=O)c2ccc(NC(=O)CCC(=O)O)cc2)c(=O)n(-c2ccccc2)n1C	63*	1	-5	-21	8	5	14	-33
Cc1nnc(C)n1/N=C/c1c(O)ccc2ccccc12	3	-7	-10	17	12	·	·	·
COC(=O)NCC(c1cccnc1)N1CCN(c2ccccc2)CC1 (stereo not given)	-11	1	·	7	13	·	·	·
O=C(NCc1ccccc1)OCCN1C(=O)CCC12CCC(c1ccccc1)CC2 (stereo not given)	·	9	·	·	·	·	·	·
CCNC(=O)N(C)[C@H]1C[C@H]2c3[nH]c4cccc(-c5cccc(F)c5)c4c3CCN2C(=O)[C@H]1[C@H](C)O	·	-8	·	·	·	·	·	·
CN1c2ccccc2C(C)(C)C12C=Nc1c(ccc3ccccc13)O2 (stereo not given)	-11	13	4	-50	-146	·	·	·
CC1Cc2cc(S(=O)(=O)N3CCC(C(=O)N4CCN(c5ccccc5F)CC4)CC3)ccc2N1C(=O)C1CC1 (stereo not given)	54	18	1	7	2	62*	24	5
Cc1oc(/N=C/c2ccc(Cl)cc2)c(C#N)c1C	71*	-1	-7	-15	1	5	6	-14
CC(NC(=O)c1cc2c(=O)n3ccccc3nc2n(CC2CCCO2)c1=N)c1ccccc1 (stereo not given)	59*	2	-9	15	8	30	11	-53
COC(=O)[C@]12C[C@H](CC(=O)NCCC(C)C)C(=O)N(CCc3ccc(OC)c(OC)c3)C1=C[C@H](COCc1ccccc1)O[C@@H]2C	·	4	·	·	·	·	·	·
Clc1cccc(CN2C3=NCCCN3c3ccccc32)c1	56*	17	-13	12	-14	19	24	-38
O=C(C1CCCN1S(=O)(=O)c1ccc([N+](=O)[O-])cc1)N1CCN(c2ccccc2)CC1 (stereo not given)	·	4	·	·	·	·	·	·
COCCNC(=O)CSc1ncnc2sc(-c3ccccc3)cc12	-1	8	-1	3	12	·	·	·
